The results in this text go back to PubChem BioAssay AID588342 (National Center for Advancing Translational Sciences (NCATS), 2011).

The structures appear in SMILES notation. The whole screen tested about 360,000 compounds, of which about 25,000 (6.9%) were called active. Not shown: some 9% with an inconclusive outcome. This excerpt belongs to a sample that is enriched for actives. A number with no mark means an inactive call. Calls come from the whole dose curve; as a rule, active = well fitted inhibition curve with a large enough effect; inconclusive = small, poorly fitted or top-dose-only effect; inactive = flat fitted curve, though single readings scatter.
Potency is the fitted concentration of half-maximal effect.

For the assay, the target named is Luciferin 4-monooxygenase (Photinus pyralis) (UniProt P08659). Put plainly: qHTS profiling assay for firefly luciferase inhibitor/activator using purifed enzyme and Km concentrations of substrates (counterscreen for miR-21 project).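 For activity change, negative = inhibition: plate controls were vehicle for no effect and reference inhibitor for full effect.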 Note: nearly all actives have a fitted effect of over 55% in size. Conditions: purified FLuc, luminescence inhibition; series mostly up to 57.5 µM; activity change, negative = inhibition: at the top concentration. The method in brief: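 Purified P. pyralis luciferase (10nM final) with 10uM D-luciferin and 10uM ATP (Km levels) in 50mM Tris acetate pH 7.5, 10mM Mg acetate, 0.01% Tween-20, 0.05% BSA; qHTS 6-point titration, ~60 µM downward; luminescence read.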
Chain of Luciferin 4-monooxygenase (Photinus pyralis) (P08659 whole entry, looked up): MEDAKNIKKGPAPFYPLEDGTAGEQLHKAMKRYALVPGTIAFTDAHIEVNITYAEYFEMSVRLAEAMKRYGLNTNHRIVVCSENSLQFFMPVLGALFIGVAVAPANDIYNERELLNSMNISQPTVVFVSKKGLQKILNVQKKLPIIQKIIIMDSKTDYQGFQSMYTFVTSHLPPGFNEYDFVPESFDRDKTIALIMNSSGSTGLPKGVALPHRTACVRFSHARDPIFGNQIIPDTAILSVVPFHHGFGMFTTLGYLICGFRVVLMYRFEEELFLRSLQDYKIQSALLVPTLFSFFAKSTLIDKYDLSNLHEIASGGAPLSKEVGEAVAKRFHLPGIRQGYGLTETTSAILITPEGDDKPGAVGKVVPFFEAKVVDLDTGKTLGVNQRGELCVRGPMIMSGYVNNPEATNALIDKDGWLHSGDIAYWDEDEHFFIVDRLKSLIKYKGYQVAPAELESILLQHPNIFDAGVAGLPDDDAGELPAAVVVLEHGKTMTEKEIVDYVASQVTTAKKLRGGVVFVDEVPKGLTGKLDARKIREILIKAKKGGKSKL
On the technique in general: Quantitative high-throughput screening tests each substance at several concentrations.
Regarding `CCCc1nn2c(=O)cc(COC(=O)c3ccc(NC(=O)COc4ccc(F)cc4)cc3)nc2s1`, the “activity change, negative = inhibition” value is -4.99%.
As to `COc1cccc(CNc2nccn(-c3ccc(OC)c(OC)c3)c2=O)c1`, the “activity change, negative = inhibition” value was -2.32%.
On the same count and under the same terms, the same measure for `COC(=O)c1ccc(NC(=O)CCc2c(C)nc3c(c(C)nn3-c3ccc(C)cc3)c2C)cc1`: -4.68%; for `CCOc1ccc(N(CC)S(=O)(=O)N2CCCC(C(=O)NCc3ccc(Cl)cc3)C2)cc1` (stereo not given): -15.9%.
Same read-out and setting: the value for `COc1ccc(NC(=O)CCN2C(=O)/C(=C/c3ccc4c(c3)OCO4)SC2=S)cc1` was 1.43%; that for `CC1CCCN(S(=O)(=O)c2ccc3[nH]c(=O)cc(C(=O)NCCc4ccc(Cl)cc4)c3c2)C1` (stereo not given) was 0.984%.
Still for that read-out and setting: the value for `Cc1c(Cl)cccc1NC(=O)C1CCCN(c2ncnc3onc(C)c23)C1` (stereo not given) was 10.6%.
As to `Cc1ccc2c(=O)c(C(=O)c3cccc(Cl)c3)cn(CC(=O)NCc3ccccc3)c2n1`, the “activity change, negative = inhibition” value was -1.16%.
On to `CC(=O)c1cccc(NC(=O)CSc2nc3c(c(=O)[nH]2)CCC3)c1`, for which the “activity change, negative = inhibition” value was -13.1%.
For the molecule `Cc1cc2c(C)nc(N/N=C/c3ccccc3)nc2o1`, the Potency was 9.53 µM (active).
Consider `Cc1ccsc1C(=O)NCCc1ccco1`, for which the Potency is 21.3 µM (active).
`CCS(=O)(=O)c1cc([N+](=O)[O-])c(Sc2ccccc2N)s1`: the Potency was 4.26 µM (active).
In the case of `C/C(=N\NC(=S)Nc1ccc(C)cc1)c1cc2ccccc2o1`, the Potency was 12 µM (active).
With `Cc1noc(C)c1CCC(=O)N1CCCC(CO)(Cc2ccccc2)C1` (stereo not given), the Potency is 19 µM (active).
For the molecule `CSc1ccc(C2C(C(=O)Nc3ccccc3)=C(C)Nc3nc4ccccc4n32)cc1` (stereo not given), the “activity change, negative = inhibition” value is -0.306%.
As for `CC1CCN(C(=O)Cn2c(=O)n(-c3ccc(Cl)cc3)c(=O)c3c4c(sc32)CCC4)CC1`, the “activity change, negative = inhibition” value was 4.6%.
Still for that read-out and setting: the same measure for `COc1cccc(CNC(=O)CSc2c3c(nc4cc(Cl)ccc24)CCCC3)c1`: -4.18%; for `CCN(CC)S(=O)(=O)c1ccc2c(c1)N(CC(=O)NCc1ccccc1)C(=O)CS2`: -0.306%.
`COc1ccccc1CNc1nccn(-c2ccc(F)cc2)c1=O`: the “activity change, negative = inhibition” value is -2.26%.
Same read-out and setting: the value for `Cc1ccc2[nH]c(=O)c(COC(=O)c3ccccn3)cc2c1` was 11.8%; that for `Cn1c(=O)c2c(nc(Oc3ccc(C#N)cc3)n2Cc2ccc(Cl)cc2Cl)n(C)c1=O` was -3.98%.
As for `Cc1ccc2c(CN3CCN(S(=O)(=O)c4ccccc4C(F)(F)F)CC3)cc(=O)oc2c1`, the “activity change, negative = inhibition” value is -1.82%.
Still for that read-out and setting: the value for `CC(=O)OCc1cc2cc(C)ccc2[nH]c1=O` was 0.564%; that for `Cn1nc(C(=O)OCC(=O)N(Cc2ccccc2)C(C)(C)C)c2ccccc2c1=O` was 6.48%.
As for `COc1ccc(-c2cn3nc(N4CCC(C(=O)Nc5cccc(C)c5C)CC4)sc3n2)cc1`, the “activity change, negative = inhibition” value was -1.45%.
Take `CCCn1nnnc1NC(=O)COc1ccc(Cl)cc1C`: the “activity change, negative = inhibition” value is -1.34%.
Turning to `c1cc(-n2cnnn2)ccc1NC1=NCCC1`, the “activity change, negative = inhibition” value is -0.318%.
Turning to `COc1ccc(Cl)cc1C(=O)OCC(=O)NCc1cccs1`, the “activity change, negative = inhibition” value was -0.894%.
As to `Cc1nc2c(-c3ccccc3)c(C)nn2c(C)c1CCC(=O)NCCc1ccccc1`, the “activity change, negative = inhibition” value was -13.9%.
As to `CC(=O)c1cc(-c2ccccc2)[nH]c1N1CCCC1`, the “activity change, negative = inhibition” value was -0.486%.
With `O=C(CN1CCCCCC1)Nc1ccc(Cl)cc1F`, the “activity change, negative = inhibition” value is -8.38%.
Consider `COc1ccc(NS(=O)(=O)c2cccc(C(=O)NCCc3ccc(S(N)(=O)=O)cc3)c2)cc1`, for which the “activity change, negative = inhibition” value is 4.27%.
Same read-out and setting: the value for `CC1=C(C(=O)OCc2ccccc2)C(c2ccc(C(F)(F)F)cc2)NC(=O)N1CCCCCC(=O)O` (stereo not given) was -18%.
`COc1cc(CN(C(=O)c2ccccc2Br)c2ccccn2)cc(OC)c1OC`: the “activity change, negative = inhibition” value is 7.3%.
On to `O=C1NC(c2ccc(-c3ccccc3[N+](=O)[O-])o2)C(C(=O)c2ccc(Cl)cc2)C(O)(C(F)(F)F)N1` (stereo not given), for which the “activity change, negative = inhibition” value was 3.67%.
Regarding `c1ccc(CSCCc2ccncc2)cc1`, the “activity change, negative = inhibition” value was 3.4%.
On the same count and under the same terms, the same measure for `CSc1ccc(C#N)cc1NC(=O)c1cccc(Cl)c1`: -1.26%.
As to `COc1ccc(NC(=S)NC2CCS(=O)(=O)C2)cc1` (stereo not given), the “activity change, negative = inhibition” value was 3.48%.
The same measure, in the same setting: the same measure for `CC(C)Cn1cnc2c1c(=O)n(CC(O)c1ccccc1)c(=O)n2CC(C)C` (stereo not given): 1.94%; for `Cc1ccccc1C(=O)Nc1cc(C)c(O)c(-c2nc3ccccc3o2)c1`: -14.4%.
The same measure, in the same setting: the same measure for `O=C(NCc1ccncc1)c1cccc(NS(=O)(=O)c2ccc(F)c(F)c2)c1`: 11.6%; for `COCC(=O)Nc1nnc(COc2ccccc2)s1`: -10.1%; for `CCN(CC)C(=O)c1nc[nH]c1C(=O)N(C)Cc1ccccc1`: -1.26%.
Still for that read-out and setting: the same measure for `COc1ccc(-c2nnc(SCC(=O)Nc3ccccc3C)o2)cc1OC`: 6.06%.
Take `O=C(CO/N=C/c1ccc(OC(F)F)cc1)NCc1ccc(F)cc1`: the “activity change, negative = inhibition” value was -10.7%.
Take `Cc1cc(C)c(NC(=O)CS(=O)CC(=O)Nc2cccnc2)c(C)c1` (stereo not given): the “activity change, negative = inhibition” value is 0.546%.
Regarding `C=CCNC(=O)c1ccc2c3n(nc2c1)-c1ccc(C)cc1CO3`, the Potency is 2.39 µM (active).
On to `COc1cc(/C=C2/C(=O)NN(c3ccc(F)cc3)C2=O)cc([N+](=O)[O-])c1O`, for which the Potency was 26.9 µM (active).
Turning to `O=C(Oc1ccc(-c2nc(-c3ccccn3)no2)cc1)c1ccccc1`, the Potency was 0.301 µM (active).
As for `COc1ccc(/C=C/c2noc(-c3ccccc3OC(C)=O)n2)cc1`, the Potency is 15.1 µM (active).
